Bioassay records as filed in PubChem.
The list is not random: actives were taken first. Their share in the collection is about 0.82%.
UGM FP inh: inhibitors of M. tuberculosis UDP-galactopyranose mutase; purified UGM, fluorescence polarization probe displacement; inhibition, % at 10 µM; P9WIQ1; hit rate 0.06% among 320,000; in the data active means inhibition above about 10%, passing the limit was not always enough
BioA inh: blocks M. tuberculosis BioA enzyme activity. AID 602481. purified M. tuberculosis BioA enzyme, plate reader. hit rate 0.096% among 360,000. inhibition, % at 9.99 µM; in the data active means inhibition above about 40%
Yp Topo-I inh: Y. pestis Topo-I inhibition via cleavage products; Y. pestis Topo-I cleavage product accumulation, plate reader; activity, % at 10 µM; hit rate 0.064% among 360,000; AID 504884; in the data active means activity above about 50%, passing the limit was not always enough
FadD28 binding: inhibitors of Mycobacterium tuberculosis FadD28 bisubstrate binding; hit rate 0.22% among 360,000; AID 588549; inhibition, % at 12.5 µM; FadD28 bisubstrate probe binding, fluorescence polarization; in the data active means inhibition above about 8.5%, passing the limit was not always enough
Rv3671c inh: Rv3671c (M. tuberculosis) protease inhibition; inhibition, % at 5.96 µM; hit rate 0.048% among 320,000; P9WHR9; in the data active means inhibition above about 38%;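 further: extracellular domain of Rv3671c used as enzyme; 0% = enzyme with DMSO and 100% = no enzyme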
RecA splice inh: blocks M. tuberculosis RecA intein splicing. P9WHJ3. cell-free RecA intein splicing, fluorescence. inhibition, % (test concentration not listed). hit rate 0.75% among 290,000; in the data active means inhibition above about 30%;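 further: 0% = vehicle wells and 100% = reference inhibitor control wells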
Target sequence (P9WHJ3 whole entry, looked up, canonical isoform): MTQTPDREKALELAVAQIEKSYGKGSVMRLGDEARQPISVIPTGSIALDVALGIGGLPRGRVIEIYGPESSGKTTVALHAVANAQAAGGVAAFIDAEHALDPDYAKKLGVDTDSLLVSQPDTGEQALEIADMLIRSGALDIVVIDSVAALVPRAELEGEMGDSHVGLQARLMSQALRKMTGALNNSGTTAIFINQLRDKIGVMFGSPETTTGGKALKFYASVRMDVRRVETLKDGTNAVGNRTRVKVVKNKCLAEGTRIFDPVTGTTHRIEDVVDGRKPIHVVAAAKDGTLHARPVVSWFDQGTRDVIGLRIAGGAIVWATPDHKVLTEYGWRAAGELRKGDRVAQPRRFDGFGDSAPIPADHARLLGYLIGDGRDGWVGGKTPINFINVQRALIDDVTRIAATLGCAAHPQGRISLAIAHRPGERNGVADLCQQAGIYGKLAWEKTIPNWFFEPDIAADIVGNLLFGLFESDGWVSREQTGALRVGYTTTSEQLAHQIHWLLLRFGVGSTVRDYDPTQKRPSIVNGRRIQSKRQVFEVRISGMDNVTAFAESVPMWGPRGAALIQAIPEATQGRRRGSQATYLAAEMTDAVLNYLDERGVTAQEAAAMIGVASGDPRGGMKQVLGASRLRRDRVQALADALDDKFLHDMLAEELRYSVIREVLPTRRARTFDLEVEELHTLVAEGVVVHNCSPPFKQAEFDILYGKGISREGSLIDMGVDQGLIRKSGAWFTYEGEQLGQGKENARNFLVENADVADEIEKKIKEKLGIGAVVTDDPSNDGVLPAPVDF
An asterisk follows results filed as active; i = inactive; x = not tested or not shown.

SMILES	UGM FP inh	BioA inh	Yp Topo-I inh	FadD28 binding	Rv3671c inh	RecA splice inh
COc1ccc(/C=C/C(=O)N(C)Cc2cccs2)cc1S(=O)(=O)N1CCOCC1	0	0	18	26*	8	0
COc1ccc(CN(C)C[C@H]2Oc3ccc(NS(=O)(=O)c4cn(C)cn4)cc3CC(=O)N([C@H](C)CO)C[C@@H]2C)cc1	x	-4	x	x	x	x
O=c1c2ccccc2nc(/C=C/c2cccnc2)n1CCc1ccccc1	0	16	10	-6	-1	43*
O=C(c1c[nH]c(C(=O)C(Cl)(Cl)Cl)c1)c1ccc(F)cc1F	-1	x	4	-1	5	34*
C[C@H](CO)N1C[C@H](C)[C@H](CN(C)C(=O)Cc2ccccc2)OCCCC[C@H](C)Oc2ccc(NC(=O)NC3CCCCC3)cc2C1=O	x	-2	x	x	x	x
N#CC(C#N)=NNc1ccc(S(=O)(=O)N2CCCC2)cc1	-1	x	-5	-1	10	30*
O=C(O)CCNc1cc(N2CCN(C(=O)c3ccco3)CC2)c2noc3c2c1C(=O)c1ccccc1-3	2	-108	20	22*	-28	21
C/C(=N\N=C(/N)SC1CC(=O)N(c2ccc(Br)cc2)C1=O)c1cccs1 (centres undefined)	0	3	6	10*	-59	3
CCN(CC)c1ccc(/C=c2\sc3nnc(-c4ccccc4Cl)n3c2=O)cc1	0	-6	0	19*	-15	-1
CO[C@@H]1CN(C)C(=O)c2cc(NS(=O)(=O)c3ccccc3Cl)ccc2OC[C@H](C)NC[C@@H]1C	x	-2	x	x	x	x
C[C@H](CO)N1C[C@H](C)[C@H](CN(C)S(C)(=O)=O)Oc2ccc(NC(=O)Cc3cn(C)c4ccccc34)cc2C1=O	x	1	x	x	x	x
O=C(NC(=S)NCc1nc2ccccc2[nH]1)c1ccc(F)cc1	0	x	3	-4	5	-2
COc1ccc2c(c1)Cc1cc(NC(=O)c3ccccc3-c3ccccc3C(=O)O)ccc1-2	x	0	12	11*	x	x
CO[C@@H]1CN(C)C(=O)c2ccc(NC(=O)c3ccccn3)cc2OC[C@@H](C)N(CCC(F)(F)F)C[C@H]1C	x	1	x	x	x	x
COc1ccc(NC(=O)N[C@@H]2CC[C@H](CCNC(=O)Cc3ccncc3)O[C@@H]2CO)cc1	x	-1	x	x	x	x
O=C(C[C@@H]1C[C@@H]2c3cc(NC(=O)Nc4ccc(F)cc4)ccc3O[C@@H]2[C@H](CO)O1)NC1CCCC1	x	-2	x	x	x	x
C[C@@H]1CN([C@H](C)CO)C(=O)c2cc(NC(=O)C3CCCCC3)ccc2O[C@@H]1CN(C)C(=O)Nc1ccccc1	x	-3	x	x	x	x
O=C(N/N=C/c1c[nH]c2ccccc12)c1cc(Br)ccc1O	0	9	-19	29*	12	-2
O=C(Nc1ccc([N+](=O)[O-])cc1)Nc1ccc(OC(F)F)c(Cl)c1	-2	x	-15	13*	-500	x
COc1ccc(O)c(/C=N/NC(=S)Nc2cccc(S(=O)(=O)N(C)C)c2)c1	-2	-1	-16	18*	24	-86
O=C(Nc1sc(-c2ccccc2)cc1C(=O)O)c1ccccc1	0	8	4	19*	13	-1
O=C(N/N=C\c1ccc(OC(=O)c2ccco2)cc1)c1ccc(Cl)cc1	-2	x	0	-5	-3	5
O=C(CCN1C(=O)/C(=C/c2ccco2)SC1=S)Nc1ccc(O)cc1C(=O)O	-1	-1	-4	21*	x	-3
CCn1nc(C)c(C2C(C#N)=C(N)Oc3n[nH]c(C)c32)c1C (centres undefined)	-2	x	-3	1	-1	42*
COc1ccc(-c2cc(C#N)nc(Cl)n2)cc1	-1	x	4	-3	6	40*
SMILES	UGM FP inh	BioA inh	Yp Topo-I inh	FadD28 binding	Rv3671c inh	RecA splice inh
CCCCCCCCCCOC(=O)Cn1c(COc2ccc(Cl)cc2)[n+](C)c2ccccc21	0	22	3	-41	1	-2
Cc1nn(Cc2ccc(F)cc2)c(Cl)c1/C=N/NC(=O)c1cccnc1	3	98*	-3	-3	-4	-1
O=C(C[C@@H]1C=C[C@H](NS(=O)(=O)c2ccc(F)cc2)[C@H](CO)O1)NCc1ccc(Cl)c(Cl)c1	x	4	x	x	x	x
Cc1c(C#N)c(NC(=O)CCl)n(Cc2ccc(F)cc2)c1C	2	x	8	-1	0	56*
Cc1ccc(SCc2cc(=O)[nH]c(Nc3nc(C)c4ccc(C)cc4n3)n2)cc1	-1	x	113*	-2	-1	8
COc1ccc(NC(=O)Nc2ccc3c(c2)C(=O)N([C@@H](C)CO)C[C@@H](C)[C@H](CN(C)S(=O)(=O)c2ccc(OC)cc2)O3)cc1	x	4	x	x	x	x
N/C(=N\N=C/c1ccc(-c2ccc(O)c(C(=O)O)c2)o1)N[N+](=O)[O-]	0	2	-10	12*	-1	-2
CCOC(=O)c1c(CN2CCN(C)CC2)n(-c2ccccc2)c2cc(Br)c(O)cc12	0	x	6	-3	1	-1
O=C(COc1ccc2ccc(=O)oc2c1)N1CCC(C(=O)O)(c2ccccc2)CC1	-4	23	2	-3	1	20
Cc1ccc(S(=O)(=O)N[C@@H]2CC[C@@H](CC(=O)N3CCC(Cc4ccccc4)CC3)O[C@@H]2CO)cc1	x	0	x	x	x	x
O=C(C[C@H]1C[C@H]2c3cc(NC(=O)Nc4ccccc4F)ccc3O[C@H]2[C@@H](CO)O1)NCCc1ccccc1	x	0	x	x	x	x
COc1ccc(-c2csc(/C(C#N)=C\c3ccc(O)c([N+](=O)[O-])c3)n2)cc1OC	0	5	-15	9.5*	-3	2
C[C@@H](NC(=O)N(C)C[C@@H]1OCc2ccccc2-c2ccccc2C(=O)N([C@@H](C)CO)C[C@@H]1C)c1ccccc1	x	1	x	x	x	x
CCC(=O)N1N=C(c2cccs2)CC1c1ccc(C)cc1 (centres undefined)	1	2	-5	-2	-4	2
C[C@@H]1CN([C@H](C)CO)C(=O)Cc2cc(NC(=O)Cn3cnnn3)ccc2O[C@H]1CN(C)Cc1ccc(C(=O)Nc2ccccc2N)cc1	x	11	x	x	x	x
COCCNC(=O)C[C@@H]1CC[C@H]2[C@@H](COc3ccc(NC(=O)COC)cc3C(=O)N2C)O1	x	-2	x	x	x	x
CC(=O)c1ccc([N+](=O)[O-])cc1	1	0	0	-2	-1	x
c1ccc(CNc2nc(-c3ccccc3)nc3ccccc23)cc1	-1	0	-11	-9	-20	17
O=C(CSC1=NCCS1)Nc1ccc(S(=O)(=O)N2CCCCCC2)cc1	-2	1	-10	-3	-9	33*
COc1cc(/C=C/C(=O)Nc2ccc(S(=O)(=O)Nc3onc(C)c3C)cc2)cc(OC)c1OC	x	1	0	3	x	x
COC(=O)C(C)Sc1ncnc2c1nnn2-c1ccc(F)cc1 (centres undefined)	-1	0	7	-3	2	53*
CCCCCC[N+](C)(C)CCSSCC[N+](C)(C)CCCCCC	-1	-2	8	0	4	-1
O=C(O)/C=C\C(=O)Nc1ccc(Oc2ccc(Br)cc2)cc1	0	x	-8	-3	11	32*
CCCCCCCCCCCCCCCC[N+](C)(C)CCl	x	x	-33	20*	x	x
COc1cccc(/C=N/n2c(C3CCCCC3)n[nH]c2=S)c1O	4	0	1	15*	x	-2
O=C1CC(=O)N(Cc2ccco2)C(=S)N1	-6	0	-8	29*	-36	2
